According to article PMC5540273 (PLoS ONE, 2017):

How the values were obtained:
Conditions in all cases: concentration: 1 μM, replicates: in singlicate; n = 1
HIPK3 = test system: HIPK3
HIPK4 = test system: HIPK4
HPK1 = test system: HPK1
HUNK = test system: HUNK
ICK = test system: ICK
IGF1R = test system: IGF1R
IKK-alpha = test system: T1, IKK-alpha
T1 construct: gene CHUK

IKK-beta = test system: T2, IKK-beta
T2 construct: gene IKBKB

IKK-epsilon = test system: T3, IKK-epsilon
T3 construct: gene IKBKE

INSRR = test system: INSRR
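Note: KINOMEscan kinase panel screen.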

Structure (SMILES) | %Inh (HIPK3) | %Inh (HIPK4) | %Inh (HPK1) | %Inh (HUNK) | %Inh (ICK) | %Inh (IGF1R) | %Inh (IKK-alpha) | %Inh (IKK-beta) | %Inh (IKK-epsilon) | %Inh (INSRR)
Nc1n[nH]c2ncc(-c3ccccc3)cc12 [SB-517081] | 12% | 0% | 44% | 13% | 0% | 18% | 27% | 65% | 13% | 0%
COc1ccc(-c2coc3ccc(-c4nnc(SCc5cccc(C#N)c5)o4)cc23)cc1 | 20% | 0% | 0% | 0% | 17% | 0% | 19% | 7% | 0% | 0%
Cl.NS(=O)(=O)c1cccc(Nc2cc(-c3ccc(F)cc3)n[nH]2)c1 [GW824645] | 18% | 18% | 0% | 58% | 12% | 0% | 1% | 9% | 8% | 0%
Cn1c(=O)c(F)c(Nc2ccc(I)cc2F)c2c(=O)n(OC[C@H](O)CO)cnc21 | 0% | 81% | 0% | 0% | 0% | 0% | 0% | 0% | 0% | 0%
CN(C)c1cc(-c2ccc3c(N)n[nH]c3c2)nc(N)n1 [GSK2219329] | 17% | 0% | 26% | 2% | 4% | 14% | 0% | 0% | 40% | 0%
CCC(=O)c1c(-c2ccccc2)c2cc(Cl)ccc2c(=O)n1Cc1cc(S(C)(=O)=O)n(CCC(C)(C)O)n1 | 0% | 3% | 17% | 0% | 0% | 4% | 0% | 3% | 30% | 10%
COc1cc2ncn(-c3cc(OCc4ccc(S(C)(=O)=O)cc4)c(C(N)=O)s3)c2cc1OC [GW869979] | 2% | 26% | 10% | 2% | 19% | 6% | 0% | 7% | 25% | 0%
CCC(=O)c1c(-c2ccccc2)c2cc(Cl)ccc2c(=O)n1Cc1cc(S(C)(=O)=O)n(CC(N)=O)n1 | 0% | 0% | 0% | 0% | 0% | 0% | 0% | 0% | 0% | 0%
COc1ccc(Nc2nccc(N3CCC(NS(=O)(=O)c4ccc(NC(C)=O)cc4)C3)n2)cc1 (centres unmarked) [GSK1379729] | 14% | 12% | 64% | 0% | 13% | 22% | 12% | 6% | 12% | 21%
Cc1nc(N(C)[C@H]2CN(C(=O)CC#N)CC[C@H]2C)c2cc[nH]c2n1 | 9% | 0% | 0% | 0% | 0% | 0% | 0% | 5% | 0% | 0%
COc1ccc(-c2cc3c(C)nc(N)nc3n([C@H]3CC[C@H](O)CC3)c2=O)cn1 | 0% | 0% | 0% | 0% | 0% | 0% | 0% | 0% | 0% | 0%
Cc1nn2c(=O)cc(N3CCOCC3)nc2n1Cc1cccc(Cl)c1Cl [GSK2342769] | 38% | 0% | 32% | 0% | 2% | 5% | 19% | 18% | 5% | 0%
COc1cc(OC)cc(-c2cc3cnc(N)nc3nc2NC(=O)NC(C)(C)C)c1 | 0% | 0% | 0% | 0% | 0% | 0% | 7% | 9% | 7% | 0%
COc1ccc(-n2cnc3c(N)ncnc32)cc1 [SKF-97236] | 12% | 29% | 5% | 0% | 0% | 19% | 0% | 19% | 3% | 2%
OCCCNc1nccc(-c2c(-c3cccc(C(F)(F)F)c3)nn3cc(C(F)(F)F)ccc23)n1 [GW630813] | 0% | 0% | 27% | 9% | 0% | 8% | 0% | 0% | 14% | 0%
Cc1c(Cn2c(C)nn3c(=O)cc(N4CCO[C@H](C)C4)nc23)cccc1C(F)(F)F [GSK2373690] | 30% | 0% | 24% | 4% | 1% | 41% | 0% | 3% | 0% | 14%
CCn1c(-c2ccoc2)nc2cnccc21 [SB-733887] | 20% | 0% | 35% | 0% | 14% | 0% | 30% | 29% | 60% | 0%
